26 compounds from PubChem BioAssay AID504466 (National Center for Advancing Translational Sciences (NCATS), 2011) can be followed below.

Screen size: about 330,000 compounds; about 4,200 (1.3%) were called active. Inconclusive results (about 6%) are left out. Calls come from the whole dose curve; as a rule, active = well fitted activation curve with a large enough effect; inconclusive = small, poorly fitted or top-dose-only effect; inactive = no such curve, though single readings can be large or run the other way. The entries come from a sample that favours actives as a whole. Entries that show only a call come without a potency.
Potency is the fitted concentration of half-maximal effect.

The nature of the assay: qHTS screen for small molecules that induce genotoxicity in human embryonic kidney (HEK293T) cells expressing luciferase-tagged ELG1. Note: nearly all actives have a fitted effect of over 60% in size. The conditions noted are these: HEK293T ELG1-luciferase reporter, luminescence, 16 h; series mostly up to 46 µM. Put shortly:
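Quantitative HTS format in 1536-well plates. HEK293T ELG1-luciferase reporter cells receive test compound and are incubated 16 hr at 37 °C, 5% CO2; ONE-Glo added, 30 min room temperature, then luminescence read.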
(qHTS replaces the single test concentration by a dilution series.)
Consider `CCOC(=O)CCCCCC(=O)Nc1ccc2c(c1)CC(=O)N([C@@H](C)CO)C[C@H](C)[C@@H](CN(C)Cc1ccccc1)O2`, for which the Potency result was “inactive”. In the case of `COc1ccc(NC(=O)CCCC2CCCCC2)c(OC)c1`, the Potency is 18.3 µM (active).

Turning to `O=C(CN1C(=O)NC2(CCOc3ccccc32)C1=O)Nc1cccc([N+](=O)[O-])c1` (stereo unspecified), the Potency result is “inactive”.

For the compound `COc1cc(/C=C2\Oc3ccc(C#Cc4ccc(O)cc4)cc3C2=O)cc(OC)c1`, the Potency result was “inactive”. Take `Cn1c(N)c(C(=O)COC(=O)c2ccc3ccccc3c2)c(=O)n(C)c1=O`: the Potency result was “inactive”.

As for `Cc1ccc(-c2cc(C(=O)N3CCc4ccccc4C3)no2)cc1`, the Potency entry was “inactive”. Turning to `O=C(c1cc(-c2ccc(O)cc2)on1)N1CCCc2ccccc21`, the Potency result is “inactive”.

With `CCN(c1ccccc1)S(=O)(=O)c1cccc(C(=O)NCc2ccccc2CN2CCOCC2)c1`, the Potency entry is “inactive”. The value for `Cc1noc(C)c1-c1ccc2ncnc(NC(C)c3ccco3)c2c1` (stereo unspecified) was 16.4 µM (active); that for `CCOC(=O)c1ccc(NC(=O)CNC(=O)c2ccco2)cc1` was “inactive”. `Cc1c(C(=O)Nc2ccccn2)oc2ccc(Br)cc12`: the Potency is 9.2 µM (active). To `CCN(CC)c1ccc(/C=N/NC(=O)CNC(=O)c2cccs2)cc1` belongs “inactive”; to `O=C(NCc1cccnc1)c1cccc(-c2cc3ccccc3oc2=O)c1`, “inactive”. As to `O=C(CSC(=S)N1CCOCC1)c1cc(Br)cc(Br)c1O`, the Potency result is “inactive”. As for `CCc1c(C)sc(NC(=O)c2ccc(Br)o2)c1C(=O)OC`, the Potency entry is “inactive”. As for `CS(=O)(=O)c1ccc2nc(NC(=O)c3ccc(Cl)nc3)sc2c1`, the Potency result was “inactive”. Regarding `COc1ccc(OCc2cc(C(=O)NCC3(C)COC3)no2)c(Cl)c1`, the Potency result is “inactive”. The value for `O=C(Nc1cc(C(F)(F)F)ccc1Cl)c1cc2nc3c(c(C(F)(F)F)n2n1)CCCC3` was 8.2 µM (active); that for `CCSc1ccccc1C(=O)Nc1ccc2c(c1)OCO2` was “inactive”.

Take `CCOC(=O)CSc1nnc(-c2ccc([N+](=O)[O-])cc2)o1`: the Potency result is “inactive”.

As for `CC(=O)Nc1ccc(S(=O)(=O)Nc2cccc(NC(=O)C(C)(C)C)c2)cc1`, the Potency entry is “inactive”. Take `O=C(NC1CCCCC1)c1ccc(-c2ccc(Cl)cc2)o1`: the Potency result is “inactive”.

With `Cc1ccc(S(=O)(=O)Cc2cc(-c3ccc(Cl)cc3)no2)cc1`, the Potency result was “inactive”. For `NC(=O)Nc1ccc(C(=O)OCC(=O)NC2CCCc3ccccc32)cc1` (stereo unspecified), the Potency result was “inactive”. As to `O=C(NCc1ccccn1)c1cc2ccccc2oc1=O`, the Potency was 14.6 µM (active). To `C[C@@H]1CN([C@@H](C)CO)C(=O)c2cccc(NS(=O)(=O)c3ccc(F)cc3)c2O[C@H]1CN(C)C(=O)NC1CCCCC1` belongs “inactive”.
